Measurements: the supplement of paper PMC6555819

Tested on: LXRa homodimer (NR concentration 270 nM)
Assay: PBM binding z-score (relative to random genomic background probes); higher = stronger binding; sequences stand for … in GC…GCGATTGACAGCGTAGAATGAAGG
How it was run: (§1)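 For binding z-scores, the reference was random background probes on custom Agilent 4×180K protein-binding microarrays. These arrays were incubated 1 h with ligand-free nuclear receptor dimers in PBS pH 7.4, 2% milk, 0.02% Triton X-100, 1 mM DTT, 0.2 mg/mL BSA and 0.4 mg/ml salmon testes DNA. Fluorescence was scanned after antibody detection of each partner (one per run) and regression-normalized.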

Row | Sequence | PBM binding z-score
1 | CGAACTAGGTCACCAGGACAGTAAAGAGGTTGGA | 0.233
2 | ATATGTAGGATATCGGGTCATTCAGTTTGCGCAT | 0.589
3 | ATACGTAGGTTACATCCGGGTCATTCAGGCTATG | 1.12
4 | ATATGGAGGTTAGGGTCATTCAGAAAGTAGGGAA | 1.34
5 | ATATGTAGGTTAGGGTCATTCACAAAGTAGGGAA | 1.56
6 | TAGCCTAGGTCATTCAGGGGGCAGTATAGAAAGC | 2.16
7 | CGAGCTAGGTCACCAGGACAGTGAAGAGGTTGGA | -0.245
8 | CGAACTAGGCCAAAGGACAGTGAAAGGCGACGTA | -0.542
9 | CGAACTAGGTCACCACGACAGTGAAGAGGTTGGA | 0.318
10 | CGTCCAAGGTCAATGCAAGGTCAGTGAAAGCATT | 4.1
11 | CGAACCAGGTCACCAGGACAGTGAAGAGGTTGGA | 0.19
12 | CCTAGTTGGTCAAGGTAACACACGCTATAGGTAC | 0.594
13 | ATATGTAGGTTACATCCGAGTCATTCAGGCTATG | 0.304
14 | ATATGAAGGTTATCGGGTCATTCAGTTTGCGCAT | 1.74
15 | ATATGTAGGTTACATCGGGGTCATTCAGGCTATG | 3.8
16 | CTCGAAAGGTCGGTTGAGGTGAGTAAACGGATAA | -0.0936
17 | CGAACTAGGTAAAAGGACAGTGAAAGGCGACGTA | -0.301
18 | CGTCAAAGTTCAACTAAGTTAACGTAAAGCACGC | 4.61
19 | ATATGTGGGTTAGGGTCATTCAGAAAGTAGGGAA | 1.97
20 | CCGACGGGGGCAAGGTTACCATAACGCACAGCCA | 0.301

Row | Sequence | PBM binding z-score
21 | CTCGAAAGGTCGTCCTCAGGTGAGTATACCAAAC | 0.547
22 | ATTTGTAGGTTATCGGGTCATTCAGTTTGCGCAT | 3.03
23 | TCTGCTAGGTCAGGTGGTCAGCTAACGAGCTGCC | -0.474
24 | CGAACTTGGTCACCAGGACAGTGAAGAGGTTGGA | -0.0617
25 | CGAACTAGGTGACCAGGACAGTGAAGAGGTTGGA | -0.313
26 | CCTACTGGGCCAAGGTCATTGCTCAGTCAAAGCA | 0.828
27 | CGTCCAAGGTAAGAGAGGTCAGTGAATGCCGAGT | 1.66
28 | CGAACTAGGTCACCAGGACAGAGAAGAGGTTGGA | 0.117
29 | CCTACTGGGCCAAAGGTCAGTGATTCCAATGCTC | 1.1
30 | TGAATGAGGTCAAAGATCAGGGAACGTGGCGTCG | 1.74
31 | CCTTACGGGTCACTCCATGTTATAGCATCGGAGT | -0.0151
32 | CGAACTAGGTCACCAGGACAGTGGAGAGGTTGGA | 0.169
33 | CGAATTAGGTCACCAGGACAGTGAAGAGGTTGGA | 0.379
34 | GATACAGGGTGAAGGCCAGAGTACGCGTATTGAT | -0.615
35 | CGAACTAGGTCATCAGGACAGTGAAGAGGTTGGA | 0.124
36 | AGTCAGAGTTCATCTAGGTAACGTAAGATATGCT | 4.78
37 | CCTACTGGGCCATTCAGAGGTCATTGATCATATG | 6.45
38 | CCTTACGGGTCAAGGTAATAGCACGGGTGGTACG | -0.011
39 | CCTTACGGGTCAAGGTTATCGCACGGGTGGTACG | 0.367

Tested on: LXRb:RXRa (NR concentration 270 nM, RXRa partner concentration 90 nM)
Assay: as above
How it was run: as §1

Row | Sequence | PBM binding z-score
40 | CGAACTAGGTCACCAGGACAGTAAAGAGGTTGGA | 1.93
41 | ATATGTAGGATATCGGGTCATTCAGTTTGCGCAT | 2.02
42 | ATACGTAGGTTACATCCGGGTCATTCAGGCTATG | 2.83
43 | ATATGGAGGTTAGGGTCATTCAGAAAGTAGGGAA | 4.8
44 | ATATGTAGGTTAGGGTCATTCACAAAGTAGGGAA | 4.7
45 | TAGCCTAGGTCATTCAGGGGGCAGTATAGAAAGC | 5.66
46 | CGAGCTAGGTCACCAGGACAGTGAAGAGGTTGGA | 1.56
47 | CGAACTAGGCCAAAGGACAGTGAAAGGCGACGTA | -0.756
48 | CGAACTAGGTCACCACGACAGTGAAGAGGTTGGA | 1.87
49 | CGTCCAAGGTCAATGCAAGGTCAGTGAAAGCATT | 5.16
50 | CGAACCAGGTCACCAGGACAGTGAAGAGGTTGGA | 2.53
51 | CCTAGTTGGTCAAGGTAACACACGCTATAGGTAC | 0.713
52 | ATATGTAGGTTACATCCGAGTCATTCAGGCTATG | 0.957
53 | ATATGAAGGTTATCGGGTCATTCAGTTTGCGCAT | 3.02
54 | ATATGTAGGTTACATCGGGGTCATTCAGGCTATG | 4.91
55 | CTCGAAAGGTCGGTTGAGGTGAGTAAACGGATAA | 1.39
56 | CGAACTAGGTAAAAGGACAGTGAAAGGCGACGTA | -0.371
57 | CGTCAAAGTTCAACTAAGTTAACGTAAAGCACGC | 4.33
58 | ATATGTGGGTTAGGGTCATTCAGAAAGTAGGGAA | 5.31
59 | CCGACGGGGGCAAGGTTACCATAACGCACAGCCA | 4.21

Row | Sequence | PBM binding z-score
60 | CTCGAAAGGTCGTCCTCAGGTGAGTATACCAAAC | 3.32
61 | ATTTGTAGGTTATCGGGTCATTCAGTTTGCGCAT | 3.67
62 | TCTGCTAGGTCAGGTGGTCAGCTAACGAGCTGCC | 0.66
63 | CGAACTTGGTCACCAGGACAGTGAAGAGGTTGGA | -0.452
64 | CGAACTAGGTGACCAGGACAGTGAAGAGGTTGGA | -0.307
65 | CCTACTGGGCCAAGGTCATTGCTCAGTCAAAGCA | 2.83
66 | CGTCCAAGGTAAGAGAGGTCAGTGAATGCCGAGT | 1.72
67 | CGAACTAGGTCACCAGGACAGAGAAGAGGTTGGA | 1.71
68 | CCTACTGGGCCAAAGGTCAGTGATTCCAATGCTC | 3.34
69 | TGAATGAGGTCAAAGATCAGGGAACGTGGCGTCG | 4.88
70 | CCTTACGGGTCACTCCATGTTATAGCATCGGAGT | 2.66
71 | CGAACTAGGTCACCAGGACAGTGGAGAGGTTGGA | 1.58
72 | CGAATTAGGTCACCAGGACAGTGAAGAGGTTGGA | 2.04
73 | GATACAGGGTGAAGGCCAGAGTACGCGTATTGAT | -0.42
74 | CGAACTAGGTCATCAGGACAGTGAAGAGGTTGGA | 1.44
75 | AGTCAGAGTTCATCTAGGTAACGTAAGATATGCT | 3.63
76 | CCTACTGGGCCATTCAGAGGTCATTGATCATATG | 3.73
77 | CCTTACGGGTCAAGGTAATAGCACGGGTGGTACG | 2.58
78 | CCTTACGGGTCAAGGTTATCGCACGGGTGGTACG | 2.95
